Source: PubChem BioAssay (National Center for Advancing Translational Sciences (NCATS))
In the library only some 1.6% were active in any assay of this set; here they are far more common.
GFP derepression: epigenetic GFP locus derepression in mouse cells | mouse C127i GFP locus derepression, cytometry, 30 h | Potency, µM (doses to about 46.1 µM) | 0.09% of 68,000 active | AID 597
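Derepression screen: silenced CMV-GFP reporter in murine C127i cells, 30 h compound incubation at 37 C, washed cells imaged by laser-scanning cytometer to enumerate GFP-expressing objects of 20 to 120 um.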
Peg3 imprint: induces erasure of genomic imprints in mouse ES cells. mouse ES Peg3-LacZ reporter, beta-gal luminescence, 40 h. Potency, µM (series often up to 60.7 µM), most hits filed as activators. 0.02% of 110,000 active
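Each well holds 300 Peg3LacZ-Neo (maternal) female ES cells incubated 40 h at 37C, 5% CO2. LacZ is measured by BetaGlo luminescence, with AC50 and maximum efficacy derived from dose-response curves.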
HBB splice mod: alters splicing of the hemoglobin beta chain. 0.06% of 65,000 active. Potency, µM (top dose mostly 46.1 µM), actives largely listed as activators. HBB splicing reporter cell assay, activation; EGFP reporter with mutant IVS2-654 intron; response scale: normalised to 500 nM splice-correcting PNA. AID 925
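HeLa cells stably expressing EGFP interrupted by mutant beta-globin intron 2 (IVS2-654), 500/well in 2% FCS. Treated with compound for 2 days at 37C. Splicing correction scored as total well GFP intensity (488 nm excitation, 500-520 nm emission); 500 nM antisense PNA served as control.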
p53ts 32C tox: p53ts cell cytotoxicity, permissive temperature. H1299-p53A138V at 32C, ATP luminescence viability, 24 h. AID 924. Potency, µM (highest dose often 46.1 µM), usual class: cytotoxic. 0.93% of 130,000 active; note: nearly all actives have a fitted effect of over 55% in size
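H1299-p53 A138V cells (temperature-sensitive p53) exposed 24 h to up to 46 uM compound at 32C, where p53 is wild-type in conformation. Viability read as ATP luminescence and normalised to DMSO and 100 uM tamoxifen. AC50 fitted with the Hill equation.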
UbGFP stabilizer: ubiquitin-GFP accumulation via proteasome inhibition; Ubiquitin-GFP reporter cells, proteasome inhibition, GFP fluorescence; response scale: untreated = 0%, 10 µM MG-132 = 100%; Potency, µM (series often up to 45.9 µM), usual class: activators; 67,000 tested, under 10 active; AID 526; active = well fitted activation curve with a large enough effect, not every such curve was filed as active; inconclusive = small, poorly fitted or top-dose-only effect, or another doubt; inactive = no such curve, though single readings can be large or run the other way
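Reporter cells (U2OS, ubiquitin-G76V-GFP fusion) are plated overnight, then treated 4 hr at 37 °C with compound titrations from 46 uM down to 2.9 nM. Activity is scaled against untreated cells and 10 uM MG-132.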
p53ts 39C kill: cytotoxicity in p53ts cells at nonpermissive temperature | Potency, µM (titrated, usually from 46.1 µM), hits mostly cytotoxic | H1299-p53A138V viability at 39C, ATP luminescence, 24 h | 1.5% of 130,000 active | AID 902; note: nearly all actives have a fitted effect of over 55% in size
Of the large screens only hits and unclear results are named; the others gave an inactive call; ! = a repeat was not active. Unless noted, calls come from the whole dose curve; as a rule, active = well fitted curve in the direction sought with a large enough effect; inconclusive = small, poorly fitted or top-dose-only effect, or another doubt; inactive = no such curve, though single readings can be large; an effect the other way counts as inactive or inconclusive.

COc1cc(OC)cc(-c2nc3nc(C)c(CCC(=O)Nc4ccc(C)cc4C)c(C)n3n2)c1	none (no result: GFP derepression, HBB splice mod, UbGFP stabilizer)
Cc1ccc(CNC(=O)Cn2ncc3c([nH]c4ccc(C)cc43)c2=O)cc1	none (no result: GFP derepression, HBB splice mod, UbGFP stabilizer)
NCCCCCCNS(=O)(=O)c1ccc2c(Cl)cccc2c1	p53ts 39C kill 31.6µM (no result: HBB splice mod)
CC1CCCCN1CCNC(=O)c1ccc(Cn2c(SCc3ccccc3)nc3cccnc32)cc1 (stereo unspecified)	p53ts 32C tox 10µM, p53ts 39C kill 10µM (no result: GFP derepression, HBB splice mod, UbGFP stabilizer)
COc1cccc(OCc2nc3ccccc3n2Cc2ccccc2C)c1	p53ts 39C kill inconclusive (no result: GFP derepression, HBB splice mod, UbGFP stabilizer)
Cc1cccc(-c2noc(-c3ccc(NCC4CCCO4)c([N+](=O)[O-])c3)n2)c1 (stereo unspecified)	none (no result: GFP derepression, HBB splice mod, UbGFP stabilizer)
CC(C)(C=O)Cc1cc(C(C)(C)C)c(O)c(C(C)(C)C)c1	none
Cc1ccc(Cl)cc1N1CCN(CCCNC(=O)c2nnc(Cc3cccc(Cl)c3)o2)CC1	p53ts 39C kill 12.6µM (no result: GFP derepression, HBB splice mod, UbGFP stabilizer)
C=CCc1c(C)nc2nc(SCC(=O)Nc3ccc(C)c(C)c3)nn2c1C	p53ts 39C kill 12.6µM (no result: GFP derepression, HBB splice mod, UbGFP stabilizer)
COc1ccc(-c2nnc(SCC(=O)Nc3ccc(F)cc3)s2)cc1	p53ts 39C kill inconclusive (no result: GFP derepression, HBB splice mod, UbGFP stabilizer)
COc1cccc(-c2nnc(NC(=O)c3ccc(S(=O)(=O)N4CC(C)OC(C)C4)cc3)o2)c1 (stereo unspecified)	p53ts 39C kill 13µM
COc1ccc(-c2c(O)c3c(OC)c4c(cc3oc2=O)OC(C)(C)C=C4)cc1	p53ts 32C tox 7.94µM, p53ts 39C kill 6.31µM (no result: GFP derepression, HBB splice mod, UbGFP stabilizer)
Cc1ccccc1-c1nc(CS(=O)(=O)CC(=O)NCC(C)c2ccccc2)c(C)o1 (stereo unspecified)	none (no result: GFP derepression, HBB splice mod, UbGFP stabilizer)
CCC1CCCCN1S(=O)(=O)c1ccc(C(=O)Nc2nnc(-c3cccs3)o2)cc1 (stereo unspecified)	p53ts 39C kill 16µM
Cc1cc2c(cc3c(SCc4ccc(Cl)cc4)nnc(C)n32)o1	p53ts 39C kill 10µM (no result: GFP derepression, HBB splice mod, UbGFP stabilizer)
COc1cc(-c2cc(=O)c3ccccc3o2)ccc1O	none (no result: HBB splice mod)
CN(C)[C@H]1C(=O)C(C(=O)NCN2CCCC2)=C(O)[C@]2(O)C(=O)C3=C(O)c4c(O)cccc4[C@@](C)(O)[C@H]3C[C@@H]12	none
CCCCN(C)CCCNC(=O)C1CCN(c2nc3ccc(CC)cc3s2)CC1	p53ts 32C tox 12.6µM, p53ts 39C kill inconclusive (no result: GFP derepression, HBB splice mod, UbGFP stabilizer)
CN1CCN(CC/C=C2/c3ccccc3Sc3ccc(S(=O)(=O)N(C)C)cc32)CC1	none (no result: GFP derepression, HBB splice mod, p53ts 32C tox, UbGFP stabilizer, p53ts 39C kill)
Cc1ccc2onc(CNC(=O)NCc3cccc(Cl)c3)c2c1	none (no result: GFP derepression, HBB splice mod, UbGFP stabilizer)
Cc1occc1-c1nc(-c2ccccn2)no1	p53ts 32C tox 10µM, p53ts 39C kill 13µM
COc1cc2oc(-c3ccccc3)cc(=O)c2cc1O	p53ts 32C tox inconclusive, p53ts 39C kill 7.94µM (no result: HBB splice mod)
N#CC(=C1CCCC1)c1nc(-c2ccccc2O)cs1	p53ts 32C tox 10µM, p53ts 39C kill 12.6µM
Cc1cccc(NC(=O)C2CCN(S(=O)(=O)c3ccc4c(c3)CCCN4C(=O)C3CCC3)CC2)c1	none (no result: GFP derepression, HBB splice mod, UbGFP stabilizer)
Cc1c(C(=O)Nc2ccc(C(=O)O)cc2)nnn1-c1ccccc1	p53ts 32C tox 10µM, p53ts 39C kill inconclusive (no result: GFP derepression, HBB splice mod, UbGFP stabilizer)
CC1(C)Cc2c(sc(NC(=O)c3ccco3)c2C#N)CO1	p53ts 32C tox 10µM, p53ts 39C kill 12.6µM (no result: HBB splice mod)
COc1ccc(-n2c(=O)c3c4c(sc3n(Cc3c(F)cccc3Cl)c2=O)CN(C(C)=O)CC4)cc1OC	none (no result: GFP derepression, HBB splice mod, UbGFP stabilizer)
CC(=O)NCCc1ccc(O)c(O)c1	none
CCN(CC)CCNC(=O)Nc1ccc2c(c1)N(Cc1ccccc1)C(=O)c1ccccc1S2	p53ts 39C kill 20µM (no result: GFP derepression, HBB splice mod, UbGFP stabilizer)
CCN(CCCNC(=O)c1cc2cc3ccc(OC)cc3nc2s1)c1cccc(C)c1	p53ts 32C tox inconclusive, p53ts 39C kill 12.6µM (no result: GFP derepression, HBB splice mod, UbGFP stabilizer)
c1ccc(-c2cccc(N3CCC4(CCNCC4)CC3)c2)cc1	p53ts 39C kill 15.8µM (no result: Peg3 imprint)
CCN1C(=O)c2ccccc2Sc2ccc(NC(=O)Nc3ccc(C(C)=O)cc3)cc21	none (no result: GFP derepression, HBB splice mod, UbGFP stabilizer)
O=S(=O)(c1ccccc1)N1CCC[C@@]2(CCN(c3cccc(-c4ccccc4)c3)C2)C1	none (no result: Peg3 imprint)
O=C(CCS(=O)(=O)c1cc(Br)cc2c1N(C(=O)C1CC1)CC2)Nc1ccc(F)cc1	none (no result: GFP derepression, HBB splice mod, UbGFP stabilizer)
CCCCCSc1nc2sc3c(c2c(=O)n1-c1ccccc1)CCN(C(C)=O)C3	p53ts 32C tox inconclusive, p53ts 39C kill 12.6µM (no result: GFP derepression, HBB splice mod, UbGFP stabilizer)
CCCCN(C)CCCNC(=O)C1CCN(S(=O)(=O)CC)CC1	none (no result: GFP derepression, HBB splice mod, UbGFP stabilizer)
CCN(CC)CCCNC(CC(=O)O)C(=O)O (stereo unspecified)	none
CCOC(=O)c1cccc(NC(=O)C2=C(C)C(=O)OC23CCCCC3)c1	none (no result: GFP derepression, HBB splice mod, UbGFP stabilizer)
Cc1cc(N2CCN(C)CC2)nc2ccc(NC(=O)Nc3ccc(Cl)cc3)cc12	none (no result: GFP derepression, HBB splice mod, UbGFP stabilizer)
Cc1cc2c(cc3c(SCc4cccc(F)c4)nnc(C)n32)o1	none (no result: GFP derepression, HBB splice mod, UbGFP stabilizer)
Cc1[nH]n(-c2ccccc2)c(=O)c1/C=N/c1ccccn1	p53ts 32C tox inconclusive, p53ts 39C kill inconclusive
CC1CCN(CCNC(=O)c2ccc(Cn3c(SCc4ccccc4)nc4cccnc43)cc2)CC1	p53ts 32C tox inconclusive, p53ts 39C kill 10µM (no result: GFP derepression, HBB splice mod, UbGFP stabilizer)
